Data as given in PubChem BioAssay (NCATS).
Inconclusive results are not listed. A number with no mark means an inactive call. Activity calls are given as the source filed them. Calls follow the shape of the dose curve; as a rule, active = well fitted inhibition curve with a large enough effect; inconclusive = small, poorly fitted or top-dose-only effect; inactive = no such curve, though single readings can be large or run the other way.

Assay: Counterscreen qHTS for small molecule stabilizers of the endoplasmic reticulum resident proteome: GLuc-NoTag assay (AID 1508627);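 also: SH-SY5Y cells given compound then 100 nM thapsigargin to empty ER calcium; 0% = thapsigargin alone and -100% = DMSO vehicle control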
Settings: Gaussia luciferase NoTag secretion counterscreen, luminescence, thapsigargin 100 nM for final 4 h; series mostly up to 76.4 µM; activity change, negative = inhibition: at the top concentration
How it was run: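 Counterscreen line: SH-SY5Y-GLuc-NoTag cells, treated with compound 19 hr before a 4 hr, 100 nM thapsigargin calcium depletion. Secreted Gaussia luciferase in the medium was measured by luminescence after coelenterazine was added (0.07x final), with cells unlysed.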

| Structure (SMILES) | activity change, negative = inhibition |
| --- | --- |
| C[C@H](N)C(=O)c1ccccc1 | 21.2% [at 157 µM] |
| C[C@H]1[C@@H]2Cc3ccc(O)cc3[C@@]1(C)CCN2C | -0.69% [at 385 µM] |
| COc1c2c(cc3c1OCO3)CCN(C)C2 | 4.72% |

Assay: Primary qHTS for small molecule stabilizers of the endoplasmic reticulum resident proteome: Secreted ER Calcium Modulated Protein (SERCaMP) assay (AID 1508630); also: % is scaled to controls: 0 for no effect and ±100 for the full control effect
Settings: SH-SY5Y GLuc-SERCaMP (Gaussia luciferase released on ER calcium loss) secretion, thapsigargin, luminescence; series mostly up to 38.4 µM; activity change, negative = inhibition: at the top concentration
How it was run: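 The SH-SY5Y reporter protocol was run at 3 concentrations up to 38.3 uM (primary) or 11 concentrations (follow-up): 16 h compound, 100 nM thapsigargin for 4 h, then extracellular luciferase luminescence.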

| Structure (SMILES) | activity change, negative = inhibition | Potency |
| --- | --- | --- |
| C[N+]1(CCF)[C@@H]2CC[C@H]1CC(OC(=O)C(O)(c1ccccc1)c1ccccc1)C2 (some centres undefined) | -25.3% |  |
| C[C@@H]1CC2=CC(=O)CC[C@@H]2[C@H]2CC[C@@]3(C)[C@@H](CC[C@]3(C)O)[C@@H]21 | -9.93% |  |
| C[C@]12Cc3cn[nH]c3C[C@@H]1CC[C@@H]1[C@@H]2CC[C@@]2(C)[C@H]1CC[C@]2(C)O | 20.7% |  |
| NC1=NC(=O)C(c2ccccc2)O1 (centres undefined) | -14.3% |  |
| COc1cccc(C(=O)CCN[C@@H](C)[C@H](O)c2ccccc2)c1 | -16.8% |  |
| C[C@@H](N)[C@@H](O)c1ccccc1 | -28.1% |  |
| O=C(N/N=C/c1ccc([N+](=O)[O-])o1)c1cc([N+](=O)[O-])cc([N+](=O)[O-])c1O | -19.1% |  |
| O=C1c2ccccc2C(=O)c2ccccc21 |  | inactive |
| CCN[C@H](C)Cc1cccc(C(F)(F)F)c1 | -19.3% [at 76.3 µM] |  |
| [N-]=[N+]=CC(=O)OC[C@H](N)C(=O)O | -11.5% |  |
| COc1cc(CCN)cc(OC)c1OC | 14.3% [at 76.3 µM] |  |
| CCCCC/C=C\C/C=C\C/C=C\C/C=C\CCCC(=O)NCC(=O)O | -20.7% |  |
| CN1CCC(O)(c2ccc(F)cc2)C(C(=O)c2ccc(F)cc2)C1 (centres undefined) | 3.84% |  |
| O=C(O)CCCc1ccc(N(CCCl)CCCl)cc1 |  | inactive |
| CCCCCCC(=O)CCCCCC/C=C/C[C@@H](O)[C@H](O)[C@@](N)(CO)C(=O)O | 5.65% [at 21.6 µM] |  |
| CCCOC(=O)c1cncn1C(C)c1ccccc1 (centres undefined) | 2.11% |  |
